Shown are actives, neighbours in structure and some others; about 3.7% of the full set was active somewhere.
miR-21 act – qHTS Assay for Modulators of miRNAs and/orActivators of miR-21; 340,000 tested, under 10 active; HeLa miR-21 FLuc reporter, luciferase, 48 h; Potency, µM (doses to about 38.3 µM), for inactives: at the top dose activity change, positive = activation, most hits filed as activators;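 note: % of control where 0% means no effect; miR-21 action dims this reporter so a rising signal means less miR-21 action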
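HeLa miR-21-FLuc reporter line, endogenous miR-21; 2000 cells/well in DMEM/10% FBS; compound titration up to ~40uM final, 48 h, 37 degree Celsius; luciferase detection reagent, 15 min lysis, CCD luminescence.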
ClpP mod – qHTS Assay for Activators of ClpP. ATP-dependent Clp protease proteolytic subunit (Bacillus subtilis (strain 168)), P80244. purified B. subtilis ClpP, FRET peptide cleavage, 20 min. Potency, µM (top dose mostly 57.5 µM), without a hit: top-dose activity change, negative = active. hit rate 1.9% among 340,000. AID 651965, 2013; active = well fitted falling curve with a large enough effect; inconclusive = small, poorly fitted or top-dose-only effect; inactive = no such curve, though single readings can be large or run the other way; note: potency is the fitted concentration of half-maximal effect; the source files actives as falling curves though it sought activators and does not explain the sign; nearly all actives have a fitted effect of over 65% in size
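FRET quenching reversal measured ClpP activation: 10 microg/mL B. subtilis ClpP at pH 8 with the FRET-FV decapeptide, read at 430 nm after 320 nm excitation. The 20-min minus 0-min signal was scaled between DMSO/no-enzyme wells and ADEP (5.8 microM final).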
IL2 activator – qHTS of IL-2 Activators. IL-2 activation reporter assay, cell-based qHTS; stimulated with anti-CD3/CD4/CD28 beads; in transgenic mouse T cells. activation, % (series mostly up to about 46 µM). hit rate 0.065% among 360,000. AID 652025, 2013; in the data active = activation above about 50%; inconclusive = mostly about 30% to 49%; note: 0% is about no effect
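Unstimulated transgenic mouse T cells; 60-min compound exposure; bead-based TCR/CD4/CD28 stimulation; 18 h culture, 37 degrees C; dual fluorescence (EGFP, DsRed) plate cytometry.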
A549 viability – Nrf2 qHTS screen for inhibitors: counterscreen for cytotoxicity; A549 ARE-Fluc cells, CellTiter-Fluor viability, 18-24 h; Potency, µM (series often up to 46 µM), for inactives: at the highest dose activity change, negative = cytotoxicity, actives largely listed as inhibitors; hit rate 0.16% among 390,000; AID 504648, 2011; note: potency is the fitted concentration of half-maximal effect; % is set by controls: 0 for no effect and ±100 for the full control effect
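Cytotoxicity counterscreen: CellTiter-Fluor fluorescence was measured in A549 ARE_Fluc cells after 18-24 h of compound exposure in a concentration series. The subsequent BugLite luminescent read reports ARE-luciferase activity.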
Nrf2 inh – Nrf2 qHTS screen for inhibitors. A549 ARE-Fluc reporter, luciferase luminescence, 18-24 h. Potency, µM (doses to about 46 µM), for the others: top-dose activity change, negative = inhibition, most hits filed as inhibitors. hit rate 2.1% among 360,000. AID 504444, 2011; note: potency is the fitted concentration of half-maximal effect; % is set by controls: 0 for no effect and ±100 for the full control effect; nearly all actives have a fitted effect of over 60% in size
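A549 ARE_Fluc cells, 5000/well, 5% FBS OPTI-MEM; compounds in dose-response, 18-24 h at 37 °C/5% CO2; CellTiter-Fluor viability read (Ex 405/Em 525), then BugLite luciferase luminescence = Nrf2 activity.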
Nrf2 activator – qHTS of Nrf2 Activators; Potency, µM (highest dose often 46.1 µM), inactives show at the top dose activation, actives largely listed as activators; hit rate 0.31% among 410,000; AREc32 ARE-luciferase reporter (MCF7-derived line), luminescence, 24 h; note: potency is the fitted concentration of half-maximal effect; % of control where 0% means no effect; nearly all actives have a fitted effect of over 65% in size
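AREc32 cells carrying an ARE-driven firefly luciferase reporter were seeded at 1000 cells/well in OPTI-MEM with 5% FBS, then exposed to compound for 24 hr at 37 deg C. Luminescence was read with Steady-Glo after 30 min at RT.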
* = called active by the depositor; ? = inconclusive; / = no result given. Unless noted, calls come from the whole dose curve; as a rule, active = well fitted curve in the direction sought with a large enough effect; inconclusive = small, poorly fitted or top-dose-only effect, or another doubt; inactive = no such curve, though single readings can be large; an effect the other way counts as inactive or inconclusive.

SMILES	miR-21 act	ClpP mod	IL2 activator	A549 viability	Nrf2 inh	Nrf2 activator
CN(C)c1c([N+](=O)[O-])cc(N2C(=O)C=CC2=O)cc1[N+](=O)[O-]	/	-13%	0	?	?	-1%
Cc1sc2c(c1C)C(c1cccs1)=NCC(=O)N2CC(=O)NCc1cccs1	2%	3%	3	-2%	-2%	0%
COc1ccc(-c2nc3ccccc3o2)cc1NC(=O)Cc1ccc(Cl)cc1	-33%	?	/	-5%	2%	0%
CCOc1cc2c(cc1OCC)-n1cccc1C(c1ccc(F)cc1)NC2 (stereo not given)	2%	0%	-1	4%	-15%	3%
COc1ccc(CCNC(=O)c2ccc3c(c2)CCN3S(=O)(=O)c2ccc(C)cc2)cc1OC	19%	10%	/	-3%	?	4%
CCOc1ccc(Nc2c(S(=O)(=O)c3ccc(C)cc3)cnc3ccc(F)cc23)cc1	14%	-1%	/	-11%	?	2%
O=C(Oc1ccc(Cl)c2ccccc12)N1CCCCC1	-35%	28µM*	0	0%	/	4%
COC(=O)c1ccc(NC(=O)CSc2nc3ccc(N4C(=O)C5C6C=CC(C6)C5C4=O)cc3s2)cc1 (stereo not given)	?	-4%	-3	?	18µM*	0%
CCCOc1ccc(C(=O)Nc2ccc(-c3cc4ccccc4oc3=O)c(C)c2)cc1	17%	4%	/	-7%	5.8µM*	7%
O=P(O)(O)c1ccccc1OCCOCCOCCOCCOc1ccccc1P(=O)(O)O	-42%	-3%	0	3%	?	3%
Nc1cccc2cccc([N+](=O)[O-])c12	/	16µM*	-1	0%	?	?
COC[C@H]1OC(=O)c2coc3c2[C@@]1(C)C1=C(C3=O)[C@@H]2CCC(=O)[C@@]2(C)C[C@H]1OC(C)=O	/	-2%	-8	16µM*	3.7µM*	?
C[C@]12CC[C@H](O)CC1=CCC1C2CC[C@@]2(C)C1C[C@@H]1CC(=O)O[C@@H]12 (stereo not given in full)	/	/	0	3%	18µM*	0%
CCc1ccc(CNC(=O)C2CCN(C(=O)c3ccc(-n4c(C)cc5ccccc54)s3)CC2)cc1	23%	-22%	/	-29%	18µM*	0%
CC1(C)CC(=O)c2cc(OCC(=O)N3CCN(Cc4ccccc4)CC3)ccc2O1	-1%	/	1	1%	2%	-1%
CCOc1cc(/C=N/NC(=O)c2cccs2)ccc1OC(=O)N1CCOCC1	-17%	/	-2	-5%	?	9%
C/C(CC(c1ccccc1)c1c(O)c2ccccc2oc1=O)=N\Nc1ccc([N+](=O)[O-])cc1[N+](=O)[O-] (stereo not given)	-5%	-18%	0	?	23µM*	15%
COCCOC(=O)c1c(N)n(Cc2ccc(OC)cc2)c2nc3ccccc3nc12	-8%	25%	-3	-13%	-8%	3%
CCCNC(=O)c1c(N)n(Cc2ccc3c(c2)OCO3)c2nc3ccccc3nc12	-5%	-28%	3	-11%	12%	0%
Cc1ccc(NS(=O)(=O)c2c(F)cc(F)c(Cl)c2F)cc1S(=O)(=O)N1CCOCC1	/	2%	1	-6%	-8%	?
O=S(=O)(Nc1ccc(-c2nc3ccccc3o2)cc1)c1ccccc1	-43%	28µM*	-2	-9%	1%	5%
CCOC(=O)c1c(C)[nH]c(C)c1S(=O)(=O)NCC(=O)N1CCN(c2cc(Cl)ccc2C)CC1	14%	-4%	/	1%	?	0%
CC(C)CCNC(=O)c1c(N)n(Cc2ccc3c(c2)OCO3)c2nc3ccccc3nc12	0%	28µM*	3	16µM*	21µM*	0%
CCC(=O)C1=C(c2cccc([N+](=O)[O-])c2)N(C(=O)CC)n2c(nnc2C2CCCCC2)S1	?	1%	/	-22%	/	0%
CCn1cc(C(=O)NCCc2ccc(OC)c(OC)c2)c(=O)c2cc(S(=O)(=O)N(C)C3CCCCC3)ccc21	22%	-10%	/	-19%	?	0%
SMILES	miR-21 act	ClpP mod	IL2 activator	A549 viability	Nrf2 inh	Nrf2 activator
CCN1CCN(C(=O)COc2ccc3c(c2)C(=O)CC2(CCN(C(C)=O)CC2)O3)CC1	-1%	32µM*	1	1%	-5%	0%
O=C(NCc1ccc(Cl)cc1)C1CCCN(C(=O)c2cnn(-c3ccc(F)cc3)c2-n2cccc2)C1 (stereo not given)	16%	1%	/	-11%	?	1%
CCOc1cc2c(cc1OCC)-n1cccc1C(c1ccc(C(C)C)cc1)NC2 (stereo not given)	30%	/	-1	?	23µM*	9%
CC(C)CNC(=O)c1c(N)n(Cc2ccc3c(c2)OCO3)c2nc3ccccc3nc12	23%	14µM*	-1	?	?	0%
CC1=CC2OC3CC4OC(=O)C=CC=CC(=O)OCCC(C)C(O)C(=O)OCC2(CC1)C4(C)C31CO1 (stereo not given)	/	-5%	-5	/	0.0046µM*	-2%
COc1ccc(C(=O)NCCn2cc(SCc3ccc(C(F)(F)F)cc3)c3ccccc32)cc1OC	?	-6%	/	-20%	18µM*	0%
CC(O)C1C=CC=CC(=O)OC2CC3OC4C5OC5(C)C(O)CC4(COC(=O)C(O)C(C)CCO1)C2(C)C31CO1 (stereo not given)	/	32µM*	-6	/	0.26µM*	-2%
O=[N+]([O-])c1cccc2c([N+](=O)[O-])cccc12	/	-4%	0	0%	10%	0%
O=c1oc2ccccc2c(O)c1C(c1ccc([N+](=O)[O-])cc1)c1c(O)c2ccccc2oc1=O	-2%	/	0	?	?	3%
COC(=O)C1=C(c2cc3ccccc3s2)C[C@@H]2CC[C@H]1N2C(=O)NCc1ccc(F)cc1	/	-7%	-3	-5%	?	-1%
CN(C)S(=O)(=O)c1ccc(C(=O)NNc2nc(-c3ccccc3)c3cc(Br)ccc3n2)cc1	12%	-5%	0	-20%	13µM*	5%
Cc1sc2c(c1C)C(c1ccc(C(C)(C)C)cc1)=NCC(=O)N2CC(=O)Nc1nccs1	4%	1%	-1	-24%	12µM*	0%
